The target of the first assay is TNFAIP6. The assay can be described thus: pooled miR-30 sensor sort-seq; sequence = guide strand. As to conditions: shRNA.
Turning to TTCTCTGTGGTACACACCGGCT, the sensor-assay potency score (higher = more potent) was -1.32.

Sequence TTATCTTCGTACTCATTTGGGA showed a sensor-assay potency score (higher = more potent) of -0.091.

In turn, TTCCAGTAGAAGTAGTACTTGT came in with a sensor-assay potency score (higher = more potent) of -0.0924.

With TACTTGAGTCTAATGTGCCAGT, the sensor-assay potency score (higher = more potent) was -0.543.

Sequence TATTTCAACATAATCAGCCAAG gave a sensor-assay potency score (higher = more potent) of -1.38.

On to TAGTACTTGTATTTTTTCCTTG, for which the sensor-assay potency score (higher = more potent) was -0.262.

As for TAAAAATTTGCTTTGGATCTGT, the sensor-assay potency score (higher = more potent) was 0.758.

In turn, TGAAGCATCACTTAGAAACTTC registered a sensor-assay potency score (higher = more potent) of 0.148.

TTCAAATTCACACACCGCCTTA yielded a sensor-assay potency score (higher = more potent) of -0.588.

The sequence TTGTATTTTTTCCTTGACTGGA registered a sensor-assay potency score (higher = more potent) of -0.793.

The next assay deals with TNFRSF10A. Described as above. As to conditions: shRNA.
Turning to TTTCGTGAGGTCCAGCTGCCTC, the sensor-assay potency score (higher = more potent) is -0.987.

TTAACTCCTAACACCTAAGAGG: the sensor-assay potency score (higher = more potent) was -0.905.

In the case of TTGCATACAAGGCATCCCCTGG, the sensor-assay potency score (higher = more potent) was -0.804.

Take TTGAAGGTCTTGTGGACCCGGA: the sensor-assay potency score (higher = more potent) worked out at 0.23.

TCTAAGTAGATGAACTTTCCAG displayed a sensor-assay potency score (higher = more potent) of -0.118.

The sequence TTCTTTGTGGACACACTCGATG yielded a sensor-assay potency score (higher = more potent) of -0.86.

The sequence TTGATCATGAAGTTTGATGGTT gave a sensor-assay potency score (higher = more potent) of 0.371.

Sequence TGTATTAACTCCTAACACCTAA gave a sensor-assay potency score (higher = more potent) of -0.808.

TTGATGGTTGCAGCTGAGCTAG registered a sensor-assay potency score (higher = more potent) of -1.28.

Take TCTTCTAAGTAGATGAACTTTC: the sensor-assay potency score (higher = more potent) was -0.791.

In the case of AAACTTGTCAAAGAACAGCATC, the sensor-assay potency score (higher = more potent) was -1.04.

In a further assay the target is TNIP2. Described as above. As to conditions: shRNA.
TTCTGACATGAAGTCATCCTTG: the sensor-assay potency score (higher = more potent) is -0.577.

Turning to TTTATTTTCTCTTCCAACTGTC, the sensor-assay potency score (higher = more potent) was found to be 0.553.

TATTCCATAGAACAGGATGGGG returned a sensor-assay potency score (higher = more potent) of -0.938.

TTCTTCTAGTCGCTCAGTCAGC: the sensor-assay potency score (higher = more potent) is -0.848.

TTGAATCCTACTTTGAGCCCGT: the sensor-assay potency score (higher = more potent) is 0.603.

Take TTCAACGTGAGTCACCTTCTGT: the sensor-assay potency score (higher = more potent) is -0.171.

Turning to TTTTCTCTTCCAACTGTCTGTT, the sensor-assay potency score (higher = more potent) is -0.371.

As for TCCAACTGTCTGTTGAGCCGGG, the sensor-assay potency score (higher = more potent) was -0.18.

Sequence TAACAGTCGATTTTCTTCCTGC displayed a sensor-assay potency score (higher = more potent) of 0.411.

As to TTGCTCGTCACTGAAGCACTGC, the sensor-assay potency score (higher = more potent) was determined as 0.0739.

Regarding TTCTCTTCCAACTGTCTGTTGA, the sensor-assay potency score (higher = more potent) came to 0.202.

TTTCTCTTCCAACTGTCTGTTG returned a sensor-assay potency score (higher = more potent) of -0.51.

Another assay has as its target TNK1. The description is as above. As to conditions: shRNA.
TAGTGCTGTCTGGCACTCCTGG yielded a sensor-assay potency score (higher = more potent) of -1.01.

Regarding TAGTGGGCAGACTAGATCCTTC, the sensor-assay potency score (higher = more potent) was -0.841.

Take TTCAGAGCTTCGGACAGTCTGC: the sensor-assay potency score (higher = more potent) was -0.64.

As to TAATGCTCCAGGATGCGCCAGC, the sensor-assay potency score (higher = more potent) is -0.794.

TATAGCAGCTCTTTTCTTCCAA registered a sensor-assay potency score (higher = more potent) of 0.014.

TTTCTGTCTCCATCTATGCTTC displayed a sensor-assay potency score (higher = more potent) of -0.886.

Regarding TCTCATAATCCATACTACCAGC, the sensor-assay potency score (higher = more potent) is -1.03.
Note: reference of the scale not given here.
